Assay outcomes (PubChem BioAssay)
hDAT+cocaine = modulates human dopamine transporter uptake under cocaine | Q01959 | LLC-PK1 hDAT cells, [14C]-dopamine uptake with cocaine IC80; actives deviate in either direction | B-score at 10 µM | hit rate 1.3% among 110,000 | AID 449768;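 active = Z score or B-score, a plate-position-corrected score, falls beyond the plate's 99.7% confidence bounds, in either direction; inactive = both scores lie inside the 99.7% bounds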;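 note: scored against the spread of the other compound wells on the same plate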
M1 antagonist = antagonists of rat M1 muscarinic receptor; P08482; CHO-M1 cells, Fluo-4 calcium, ACh EC80 antagonist mode; hits give low values; B-score at 10 µM; hit rate 3.4% among 64,000;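 active = calcium fluorescence response, raw or row-and-column corrected B-score, differing from the plate sample mean either way at a set confidence level, mostly lower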
FXIIa inh mix = blocks human factor XIIa in pooled compound mixtures | purified FXIIa, fluorogenic substrate | inhibition, % at 5 µM | hit rate 0.2% among 62,000 | AID 684;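 note: 0% = enzyme without compound and 100% = no enzyme blank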
Target sequence (P00748 20-372 limits assumed): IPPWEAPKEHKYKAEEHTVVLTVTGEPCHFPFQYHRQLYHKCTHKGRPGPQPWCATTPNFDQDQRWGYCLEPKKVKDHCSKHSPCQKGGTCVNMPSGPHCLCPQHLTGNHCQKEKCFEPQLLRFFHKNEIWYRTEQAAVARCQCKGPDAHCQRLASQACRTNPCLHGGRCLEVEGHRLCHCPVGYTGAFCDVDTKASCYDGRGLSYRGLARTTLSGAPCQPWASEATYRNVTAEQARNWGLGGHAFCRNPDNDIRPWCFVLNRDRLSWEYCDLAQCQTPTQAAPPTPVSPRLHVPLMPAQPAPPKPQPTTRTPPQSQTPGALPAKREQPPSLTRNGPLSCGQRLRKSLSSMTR
Target sequence (P00748 373-615 limits assumed): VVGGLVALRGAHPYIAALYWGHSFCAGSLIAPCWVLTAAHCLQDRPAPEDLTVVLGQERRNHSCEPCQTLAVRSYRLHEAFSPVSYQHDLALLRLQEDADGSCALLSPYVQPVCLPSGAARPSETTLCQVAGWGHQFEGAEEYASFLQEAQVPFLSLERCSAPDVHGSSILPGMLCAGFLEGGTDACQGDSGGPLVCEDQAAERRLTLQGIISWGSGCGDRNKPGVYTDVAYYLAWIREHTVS
D1 mod = allosterically modulates the human D1 dopamine receptor; P21728; HEK293 D1, CRE-luciferase, dopamine EC30 potentiation; actives deviate in either direction; B-score at 10 µM; hit rate 5.9% among 58,000; AID 641;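 active = luminescence count or its row- and column-corrected plate score outside the 99.7% band of the plate's sample wells, on either side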
FXIa inh mix = factor XIa (human) inhibition, mixture screen; inhibition, % at 5 µM; P03951; AID 680; purified FXIa, fluorogenic substrate, pooled mixtures; hit rate 0.19% among 62,000;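 note: each value is inhibition by a whole ten-compound pool holding the compound; 0% = enzyme with no mixture and 100% = wells lacking enzyme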
M1 agonist = M1 muscarinic receptor agonism | B-score at 10 µM | hit rate 3% among 64,000 | CHO-M1 cells, Fluo-4 calcium fluorescence, agonist mode; hits give high values;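 active = fluorescence rise, raw or as B-score row- and column-corrected plate score, outside the 99.7% band of its plate's samples, either direction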
* marks the source's active call; other numbers are inactive results. Hits are enriched below; roughly 7.4% of the tested compounds scored in any of these assays. Cut-off read from the data, not from the text of the source, unless noted: active = inhibition above about 20% (passing the limit was not always enough); inactive = the rest.

What do the screens show for `CCOC(=O)CNc1c(N2CCN(c3ccccn3)CC2)c(=O)c1=O`?
hDAT+cocaine: -1.4; M1 antagonist: 1.1*; FXIIa inh mix: 17; D1 mod: 0.51; FXIa inh mix: 9; M1 agonist: 0.31

What do the screens show for `Cc1cccc(NC(=O)c2cc(=O)c3ccccc3o2)n1`?
hDAT+cocaine: -0.12

How did Cc1cc(C(=O)N2CCCC2C(=O)O)c(C)o1 (stereo not given) do in these assays?
hDAT+cocaine: 0.13; M1 antagonist: 0.23; FXIIa inh mix: 3; D1 mod: -1.3; FXIa inh mix: 10; M1 agonist: -0.16

Results for COC(=O)C1CCN(C(=O)CCC2CCCCC2)CC1 ?
hDAT+cocaine: -0.056

What do the screens show for `Cc1cccc(-n2ncc3c(NCCCn4ccnc4)ncnc32)c1`?
hDAT+cocaine: 1.3; M1 antagonist: -0.98; FXIIa inh mix: 2; D1 mod: -4.1*; FXIa inh mix: 1; M1 agonist: 0.08

What do the screens show for `Cc1sc2ncnc(OCC(=O)N3CCN(S(=O)(=O)c4ccc(Cl)cc4)CC3)c2c1C`?
hDAT+cocaine: -0.14; M1 antagonist: 0.22; FXIIa inh mix: 2; D1 mod: 5.3; FXIa inh mix: 9; M1 agonist: -0.22

How did CCOC(=O)C(NC(=O)NC1CCCCC1)(c1ccccc1)C(F)(F)F (stereo not given) do in these assays?
hDAT+cocaine: -1.2

Results for CCCCn1c(SCc2ccccn2)nc2c1c(=O)n(C)c(=O)n2C ?
hDAT+cocaine: -0.12

How did COc1ccc(CN2C(=O)c3cccnc3C2Nc2ccc(C)cc2)cc1 (stereo not given) do in these assays?
hDAT+cocaine: -0.0066

Results for CC1(C)CC(=O)C2=C(C1)OC(N)=C(C#N)C21CCC2(CC1)OCCO2 ?
hDAT+cocaine: 23*; M1 antagonist: -0.12; FXIIa inh mix: -1; D1 mod: -0.6; FXIa inh mix: 3; M1 agonist: -1.4

How did Cc1cc(NC(=O)NC(=O)c2ccc(F)cc2F)n[nH]1 do in these assays?
hDAT+cocaine: 0.13; M1 antagonist: 0.00086; FXIIa inh mix: 1; D1 mod: -3.3*; FXIa inh mix: 8; M1 agonist: 0.1

How did O=C(NCCc1ccccc1)C(=O)NC1CCCCC1 do in these assays?
hDAT+cocaine: 0.015

Results for Cn1nc(-c2ccccc2)c2nc3ccccc3nc21 ?
hDAT+cocaine: -0.23; M1 antagonist: 4.5*; FXIIa inh mix: 4; D1 mod: 2.3; FXIa inh mix: 6; M1 agonist: 133*

Results for Cc1ccc(NC(=O)CN(C)S(=O)(=O)c2cccc3nsnc23)cc1 ?
hDAT+cocaine: -1.4; M1 antagonist: 0.59; FXIIa inh mix: 11; D1 mod: -5.4*; FXIa inh mix: 5; M1 agonist: 0.46

Results for CCC(CC)C(=O)Nc1cc(C)cc(C)c1 ?
hDAT+cocaine: -0.18; M1 antagonist: 3.3*; FXIIa inh mix: 1; D1 mod: -0.011; FXIa inh mix: 8; M1 agonist: -0.033

Results for O=C(Nc1ccc(F)cc1)C(c1ccccc1)N1CCN(C(=O)c2ccco2)CC1 (stereo not given) ?
hDAT+cocaine: 1.2

Results for COc1cc(CNCCc2c[nH]c3ccccc23)ccc1OCc1ccccc1F ?
hDAT+cocaine: 2.5*

Results for COc1ccc(C2=NOC(C)(c3nnc(-c4ccccc4)o3)C2)cc1 (stereo not given) ?
hDAT+cocaine: 0.065

How did CCCc1nc2ccccc2c(=O)n1/N=C/c1ccc(O)cc1O do in these assays?
hDAT+cocaine: -8.8*; M1 antagonist: -0.34; FXIIa inh mix: 0; D1 mod: 2.3; FXIa inh mix: 4; M1 agonist: 0.24

What do the screens show for `O=C1OC(c2ccccc2)=C/C1=C/N1CCCCC1`?
hDAT+cocaine: 1.3; M1 antagonist: -0.87; FXIIa inh mix: -1; FXIa inh mix: -2; M1 agonist: -0.71

Results for CCc1ccccc1NC(=O)CSc1nc(-c2ccccc2)nn1C(=O)c1cccc([N+](=O)[O-])c1 ?
hDAT+cocaine: 5.4*

How did C(=N\n1cnnc1)/c1cn(-c2cccs2)nc1-c1ccccc1 do in these assays?
hDAT+cocaine: 2.3; M1 antagonist: 0.3; FXIIa inh mix: 6; D1 mod: 1.2; FXIa inh mix: 7; M1 agonist: 2.4

How did CS(=O)(=O)N(Cc1ccc(C(=O)NCc2ccco2)cc1)c1ccccc1 do in these assays?
hDAT+cocaine: -1.3; M1 antagonist: 1.9*; FXIIa inh mix: 5; D1 mod: 0.31; FXIa inh mix: 2; M1 agonist: -0.0035

How did Cc1cc(-c2ccco2)n(CC(=O)O)n1 do in these assays?
hDAT+cocaine: -0.21; M1 antagonist: 0.15; FXIIa inh mix: 31; D1 mod: -4.3*; FXIa inh mix: 34; M1 agonist: 1.1

What do the screens show for `CCOC(=O)c1cc2nc(-c3ccco3)cc(C(F)(F)F)n2n1`?
hDAT+cocaine: 0.061

What do the screens show for `Cc1ccc(NC(=O)CN2C(=O)NC3(CCc4ccccc43)C2=O)cc1Cl` (stereo not given)?
hDAT+cocaine: -1.2

Results for CCOC(=O)/C(C#N)=C1/SC(CC)C(=O)N1c1ccc(C)cc1 (stereo not given) ?
hDAT+cocaine: -2.8*; M1 antagonist: -0.046; FXIIa inh mix: 2; D1 mod: 2.7; FXIa inh mix: -4; M1 agonist: 0.75

Results for CCCCOc1cccc(NC(=O)CSc2nccn2C)c1 ?
hDAT+cocaine: 2.7*; M1 antagonist: 0.45; FXIIa inh mix: 3; D1 mod: 0.48; FXIa inh mix: 6; M1 agonist: 1.3

What do the screens show for `OCCCc1nc2n(n1)C(c1ccccc1)C=C(c1ccc(F)cc1)N2` (stereo not given)?
hDAT+cocaine: 1.6; M1 antagonist: 0.15; D1 mod: 0.077; M1 agonist: 2.3

How did Nc1nc(Br)c2c(F)cccc2c1-c1ccc(Cl)cc1 do in these assays?
hDAT+cocaine: 1.1

Results for CN(CC(=O)NC1CCCc2ccccc21)S(=O)(=O)c1ccc2c(c1)c(=O)n(C)c(=O)n2C (stereo not given) ?
hDAT+cocaine: -1.3; M1 antagonist: -1.8; FXIIa inh mix: 26*; D1 mod: 0.19; FXIa inh mix: 7; M1 agonist: 1.2

What do the screens show for `Cc1cc(-n2c(C)cc(C(=O)CSc3nnc4sc5ccccc5n34)c2C)no1`?
hDAT+cocaine: 0.041; M1 antagonist: -0.53; FXIIa inh mix: -23; D1 mod: 0.81; FXIa inh mix: 8; M1 agonist: 0.015

How did c1ccc(Nc2nc(N3CCCCC3)nc(N3CCCCC3)n2)cc1 do in these assays?
hDAT+cocaine: -0.91

Results for O=c1cc(-c2ccccc2)[nH]c2nc3ccccc3n12 ?
hDAT+cocaine: 0.27; M1 antagonist: 0.3; FXIIa inh mix: -17; D1 mod: -6.5*; FXIa inh mix: -3; M1 agonist: 0.45

What do the screens show for `Cc1cccc(N2CC(C(=O)O)CC2=O)c1` (stereo not given)?
hDAT+cocaine: -0.19; M1 antagonist: -0.1; FXIIa inh mix: 13; D1 mod: 0.18; FXIa inh mix: 1; M1 agonist: 0.15

What do the screens show for `O=c1c(-c2nnc(SCc3ccc(Cl)cc3Cl)o2)cccn1Cc1ccccc1`?
hDAT+cocaine: 1.1
